We go through 88 molecules from PubChem BioAssay AID504423 (Broad Institute, 2011).

Structures are written as SMILES. “And” between values parts separate entries of the source, which are not always exact repeats. Equal entries are not always repeated. In all, about 340,000 compounds went through this assay and about 260 (0.076%) were called active. This is one part of a sample in which actives are shown more often than they occur. Values without a mark were called inactive.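 Rule for the calls: active = highest replicate inhibition at or above 60% at 9 µM, even if other replicates fall short; inactive = all replicates below 60% inhibition.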

For orientation: inhibition means the drop in the measured response relative to a control, in per cent.

The subject of the test is Kaposi's sarcoma herpesvirus LANA C-terminal domain (residues 932-1162) DNA binding. As to the kind of experiment: blockers of LANA C-terminal domain DNA interaction – biochemical, fluorescence polarization, FAM-LBS DNA, MBP-C-LANA, single point, primary screen (AID 504423).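 Note: 0% = neutral control wells and 100% = 4 µM acridine orange control.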 The conditions noted are these: at 9 µM, active compounds read high. In general terms: In fluorescence polarisation assays a small probe gives low polarisation when free and higher when bound to something large.
In the case of `CCCN(C(=O)COC(=O)CNS(=O)(=O)c1ccc(NC(C)=O)cc1)C1CCS(=O)(=O)C1` (stereo not drawn), the inhibition is -0.76%.
Consider `CCCn1nc(C(=O)OCc2nc(N)nc(Nc3ccccc3C)n2)c2ccccc2c1=O`, for which the inhibition was -0.106%.
For the molecule `CSc1nc(-c2ccccc2)nc(C(Cl)Cl)n1`, the inhibition was 1.16%.
For `CC(=O)Oc1cc2c(C(=O)NCCN3CCOCC3)c(C)oc2c2ccccc12`, the inhibition was -0.716%.
Take `O=C(C[n+]1cc(Br)cc2ccccc21)c1ccc(F)cc1`: the inhibition was 4%.
Consider `c1ccc(CSc2ncnc3c2sc2nc(N4CCOCC4)c4c(c23)CCCC4)cc1`, for which the inhibition was 0.637%.
On to `COC(=O)Cc1c(-c2[nH]c3ccccc3c2CC(=O)OC)[nH]c2ccccc12`, for which the inhibition is 1.73%.
The result for `CCCn1c(N)c(C(=O)CSc2nc3ccccc3c(=O)n2-c2ccc(OC)cc2)c(=O)[nH]c1=O` reads 0.469%; that for `O=C(Nc1cc(-c2ccccc2)nn1-c1ccccc1F)c1ccc([N+](=O)[O-])cc1`, -1.47%.
As for `Cc1cc(/C=N/NC(=O)CC2(C)OCCO2)c(C)n1-c1ccc(Cl)c(Cl)c1`, the inhibition was 0.73%.
On to `O=C(CSc1ccsc1[N+](=O)[O-])N1CCCCC1`, for which the inhibition was 1.32%.
With `Cc1ccc(NC(=O)Cn2cccc2C2=NC(c3ccccc3)CO2)c(C)c1` (stereo not drawn), the inhibition was 0.882%.
On to `COc1ccc2c(c1)c1ncn(Cc3ccccn3)c(=O)c1n2C`, for which the inhibition was -1.99%.
Consider `CCOc1cc(C(=O)OCC(=O)Nc2cccc(C)c2)ccc1OCC(=O)N1CCOCC1`, for which the inhibition is 0.789%.
Take `C(=N/N1CCN(c2ccccc2)CC1)/c1cccs1`: the inhibition is -0.282%.
Take `S=C(Nc1cccc(Br)c1)N1CCn2cccc2C1c1cccnc1` (stereo not drawn): the inhibition was 0.461%.
As to `CN1CCC2(CC1)NC(=O)NC2=O`, the inhibition was 0.656%.
For the molecule `CCN1C[C@@H]2[C@@H]3C(=O)N(C)C(=O)[C@@H]3[C@](C)(C1=O)N2C(=O)c1ccccc1`, the inhibition was -2.13%.
The result for `CCOc1ccc(CN2CCC(n3nccc3NC(=O)C3CC3)CC2)cc1CO` reads 1.61%.
The same measure for `Cc1ccccc1OCC(=O)NNC(=O)c1cc(S(=O)(=O)N(C)C)ccc1N1CCCC1`: -0.594%; for `CCC1OC(c2ccc([N+](=O)[O-])cc2)=Nc2ccccc21` (stereo not drawn): 1.55%.
As to `CCCCC(CC(C)O)c1n[nH]c(=S)n1-c1ccccc1` (stereo not drawn), the inhibition was 0.671%.
The result for `CS(=O)(=O)N1CCC(C(=O)N2CCN(c3ccccc3)CC2)CC1` reads -0.437%.
Regarding `O=C(Cn1c[n+](CC(=O)c2ccc([N+](=O)[O-])cc2)cn1)c1ccc([N+](=O)[O-])cc1`, the inhibition is -0.902% and -2.71%.
For `CC(C)(C)NC(=O)CN1CCC(NC(=O)C23CC4CC(CC(C4)C2)C3)CC1`, the inhibition is 0.793%.
For the molecule `COCCNC(=O)C1CCN(S(=O)(=O)c2ccc3c(c2)OCCO3)CC1`, the inhibition was -0.000473%.
Consider `O=C(CNCc1ccc(Cl)cc1)Nc1cccc(C(=O)O)c1`, for which the inhibition is 0.621%.
`CCCN(CCC)C(=O)C1c2ccccc2Oc2ccccc21`: the inhibition is 88.3% (active).
Regarding `COc1cc(C(=O)NCc2ccc3c(c2)cc(C)n3C)cc(OC)c1OC`, the inhibition is 1.89%.
Turning to `CO/N=C(\C(=O)N[C@@H]1C(=O)N2C(C(=O)O)=C(COC(C)=O)CS[C@H]12)c1csc(N)n1` (stereo in doubt), the inhibition is 8.29% and 6.28% and 10.6%.
For `CC(C(=O)N(C)CC(=O)Nc1ccccc1C(F)(F)F)N1C(=O)c2ccccc2C1=O` (stereo not drawn), the inhibition was 1.14%.
In the case of `COc1cc(OC)cc(-c2c(-c3cccs3)c3cc(-c4ccc(OC)nc4)ccc3n2C)c1`, the inhibition is -0.213%.
For `CCN(CC(=O)Nc1ccc(OC)cc1)C(=O)c1ccc(Cl)c(S(=O)(=O)N2CCCC2)c1`, the inhibition is 3.81%.
For the molecule `O=C(Nc1ccc2sc3ccccc3c(=O)c2c1)c1ccccc1Cl`, the inhibition is -0.526%.
As for `Cc1ccc2c(c1)N(CC(=O)N1CCCc3ccccc31)C(=O)C(C)O2` (stereo not drawn), the inhibition is 2.64%.
The result for `COc1cccc(Cn2cnc3c([N+](=O)[O-])c(C)c(C)cc32)c1` reads -1.77%.
Turning to `C=CCNC(=S)NNC(=O)c1ccc(Br)o1`, the inhibition was 0.832%.
In the case of `Cc1cc(/C=N/NC(N)=O)c(C)n1C1CCCCC1`, the inhibition is -1.79%.
`CCOC(=O)C(C)N(c1ccccc1Cl)S(C)(=O)=O` (stereo not drawn): the inhibition is 1.82%.
`CCCCCNC(=O)C1c2ccccc2Oc2ccccc21`: the inhibition is -0.323%.
The same measure for `Fc1ccccc1Cc1ccc(Cl)nn1`: -0.587%; for `CCN(Cc1ccccc1)C(=O)Cc1ccc(OC)c(S(=O)(=O)N2CCOCC2)c1`: -0.86%; for `CCC(Cc1ccccc1)NC(=O)C1CCCCC1` (stereo not drawn): 1.4%.
With `Cc1ccc(S(=O)(=O)/N=C(\N)c2ccc(F)cc2)cc1`, the inhibition was -0.0435%.
With `CCC(Sc1nncn1C)C(=O)Nc1nnc(-c2ccc(Cl)cc2)s1` (stereo not drawn), the inhibition is -3.46%.
For `Cc1c(N=Nc2ccc(N(C)C)cc2)c(=O)n(-c2ccccc2)n1C`, the inhibition is -5.21%.
As for `COc1cccc(CNC(=O)C2CCCN(c3ncnc4c3nc3n4CCCCC3)C2)c1` (stereo not drawn), the inhibition was 0.109%.
For `O=C(NCc1ccncc1)c1cccc(NS(=O)(=O)c2ccc(F)c(F)c2)c1`, the inhibition is -0.916%.
On to `C[C@H](CO)N1C[C@H](C)[C@H](CN(C)C(=O)Nc2ccc(C(F)(F)F)cc2)Oc2c(NC(=O)c3ccncc3)cccc2C1=O`, for which the inhibition is -3.26%.
As for `O=C1OC(Oc2ccc(Br)cc2)(c2ccccc2)c2ccccc21` (stereo not drawn), the inhibition was -1.96%.
`O=C1C=C(c2cccc(Cl)c2O)C[C@@H](c2ccc(F)cc2)C1`: the inhibition was 0.749%.
The result for `O=C(O)CCn1c(SCc2cc(=O)n3ccccc3n2)nc2ccsc2c1=O` reads 0.383%.
As for `CCN(CC(=O)NC1CCS(=O)(=O)C1)S(=O)(=O)c1ccccc1` (stereo not drawn), the inhibition was -1.52%.
The same measure for `Cc1cc(/C=N/Nc2ccc([N+](=O)[O-])cn2)c(C)n1-c1cccc(C(=O)O)c1`: 64.5% (active); for `COc1ccc([C@@H]2[C@@H]3C(=O)N(C(C)(C)C)C(=O)[C@@H]3[C@]3(Cc4ccccc4)C(=O)N(c4cccc(Br)c4)C(=O)N23)cc1`: 0.113%; for `CCN(CC)P(=O)(/C(Cl)=C\Nc1c(C)n(C)n(-c2ccccc2)c1=O)N(CC)CC`: -1.51%.
Consider `CCN(CC)C(=O)[C@H]1C[C@H](CC(=O)NCC23CC4CC(CC(C4)C2)C3)C(=O)N2CCc3c([nH]c4cc(CCC(=O)N(C)C)ccc34)[C@]12C`, for which the inhibition is -1.63%.
As for `CCCN(CC(=O)Nc1ccc(OC)c(OC)c1)CC(=O)Nc1ccc(F)c(F)c1F`, the inhibition was 3.86%.
As for `CC(C)n1c(=S)[nH]c2cc(C(F)(F)F)ccc21`, the inhibition was -0.144%.
With `Cc1cc(C)n2nc(C(=O)OCC(=O)N(C)CC(=O)Nc3ccc(F)cc3)nc2n1`, the inhibition is 0.686%.
On to `Cc1ccsc1C(=O)N[C@@H](C)c1nnc2ccccn12`, for which the inhibition was 1.44%.
With `COc1ccc(NS(=O)(=O)c2ccc(C)c(C(=O)N(C)Cc3ccc(OC)cc3OC)c2)cc1`, the inhibition is 28.6%.
The same measure for `O=C(CN(c1ccc2c(c1)OCCO2)S(=O)(=O)c1ccccc1)Nc1ccc2c(c1)OCO2`: -0.247%; for `O=c1ccc2c(-c3ccccc3S(=O)(=O)O)c3ccc(O)c(O)c3oc-2c1O`: 101% (active).
As for `COc1cc(CN2CCN(Cc3ccc(C)cc3)CC2)c([N+](=O)[O-])cc1OC`, the inhibition is -0.737%.
The same measure for `COc1ccccc1CNS(=O)(=O)c1cc(C(=O)NCc2ccccn2)c(Cl)cc1Cl`: 2.38%; for `Cc1ccc(CNC(=O)C(=O)c2cn(CC(=O)N3CCCC3)c3ccccc23)cc1`: 2.35%.
Regarding `COC(=O)C1=C(O)/C(=C/c2ccc(OCC(=O)Nc3ccccc3)cc2)N=C1C`, the inhibition is 0.272%.
With `COc1cccc(N2CC(NS(=O)(=O)c3ccc(Cl)cc3)CC2=O)c1` (stereo not drawn), the inhibition is -1.06%.
The result for `CC(=O)c1nnn(-c2ccc(Cl)cc2C#N)c1C` reads -3.28%; that for `CCCCN(CCCC)CCCNC(=O)CN1C(=O)COc2ccc(S(=O)(=O)N3CCC(C)CC3)cc21`, 0.15%; that for `COc1cc(/C=C(\C#N)C(=O)Nc2ccc3ccccc3c2)c([N+](=O)[O-])cc1OC`, -1.48%.
Consider `CCOC(=O)c1sc(/N=C/Nc2nc(C)c(C(=O)OCC)s2)nc1C`, for which the inhibition was -0.364%.
With `CCCCNS(=O)(=O)c1ccc(S(=O)(=O)n2cnc3ccccc32)cc1`, the inhibition is 0.219%.
For the molecule `CC1(C)N=C(c2ccccn2)C(C)(C)N1O`, the inhibition was 0.432%.
Turning to `CCC(CC)c1nnc(NC(=O)C2CCN(C(=O)c3ccco3)CC2)s1`, the inhibition is 0.307%.
The same measure for `CCOC(=O)C1=C(O)/C(=C/c2cc(C)n(-c3ccccc3)c2C)N=C1C`: 73.6% (active); for `Oc1ccc(-c2nc3ccccc3nc2-c2ccc(O)cc2O)c(O)c1`: 2.95%.
Regarding `Oc1ccc2ccc3cccc[n+]3c2c1`, the inhibition is 141% (active).
Take `O=C(NCCCc1ccccc1)C(=O)c1c[nH]c2ccccc12`: the inhibition is 1.71%.
Turning to `COc1cccc2c1CCC(NC(C)=O)C2=O` (stereo not drawn), the inhibition was -1.29%.
The result for `Cc1cc2nc(SCCN3CCOCC3)[nH]c2cc1C` reads -0.479%.
The result for `O=C1COc2ccc(C(=O)COC(=O)c3cccnc3Cl)cc2N1` reads 4.34%.
For `CC(=O)c1ccc(N2C(=NC(=O)C(C)C)SC3CS(=O)(=O)CC32)cc1` (stereo not drawn), the inhibition is -0.954%.
The same measure for `COc1ccc(NC(=O)C(CC(C)C)NS(=O)(=O)c2ccc3c(c2)CCN3C(C)=O)cc1OC` (stereo not drawn): 1.56%.
For the molecule `Clc1ccc(-c2nnc(-c3ccccc3)nc2N2CCSCC2)cc1`, the inhibition is -0.189%.
Take `Cc1ccc(N2CCN(C(=O)c3cccs3)CC2)c(C)c1`: the inhibition was 0.336%.
Regarding `Cc1c(C=O)n(C)n(-c2ccccc2)c1=O`, the inhibition was 0.314%.
